Common to all, as to assay type: functional
Test [1] deals with Solute carrier family 2, facilitated glucose transporter member 1 (Homo sapiens) (UniProt P11166). As to the kind of experiment: ST_JUDE_LEISH: Cytotoxicity at 2uM final concentration against transgenic Leishmania Mexicana promastigotes LmGLUT1 that are glucose transport deficient and complemented with the human glucose transporter GLUT1. Activity is measured by DNA content using SYBR green in vitro.

Test [2] addresses Hexose transporter 1 (Plasmodium falciparum) (UniProt O97467). As to the kind of experiment: ST_JUDE_LEISH: Cytotoxicity at 2uM final concentration against transgenic Leishmania Mexicana promastigotes LmPfHT that are glucose transport deficient and complemented with the Plasmodium falciparum hexose transporter. Activity is measured by DNA content using SYBR green in vitro.
In test [3] the target is Glucose transporter (Leishmania mexicana) (UniProt O61059). Nature of the test: ST_JUDE_LEISH: Cytotoxicity at 2uM final concentration against transgenic Leishmania Mexicana promastigotes LmGT2 that are glucose transport deficient and complemented with the L. Mexicana glucose transporter 2. Activity is measured by DNA content using SYBR green in vitro.

The structures appear in SMILES notation.

As usually defined, the inhibition is the drop in the measured response relative to a control, in per cent.

Chain of Solute carrier family 2, facilitated glucose transporter member 1 (Homo sapiens) (P11166 whole entry): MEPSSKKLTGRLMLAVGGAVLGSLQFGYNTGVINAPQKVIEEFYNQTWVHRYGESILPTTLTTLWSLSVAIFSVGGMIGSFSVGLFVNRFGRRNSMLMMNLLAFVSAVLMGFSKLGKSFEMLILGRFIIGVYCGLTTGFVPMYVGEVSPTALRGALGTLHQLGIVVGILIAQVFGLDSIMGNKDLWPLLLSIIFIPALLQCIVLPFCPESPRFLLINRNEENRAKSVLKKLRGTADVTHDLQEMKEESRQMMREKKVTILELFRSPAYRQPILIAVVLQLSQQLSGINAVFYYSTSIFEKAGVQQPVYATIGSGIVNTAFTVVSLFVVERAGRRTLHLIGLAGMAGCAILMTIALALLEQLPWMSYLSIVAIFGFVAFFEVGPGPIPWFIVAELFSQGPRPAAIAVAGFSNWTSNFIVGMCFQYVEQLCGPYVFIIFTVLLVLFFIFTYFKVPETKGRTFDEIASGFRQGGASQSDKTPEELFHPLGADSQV

As for `Oc1ccc(Nc2nc(NCc3ccccc3)c3ccccc3n2)cc1`, the values for the inhibition in test [1], in test [2] and in test [3] were 30.1%, 27.1% and 10.6%, respectively.
In the case of `N#Cc1cncc(-c2nc3c(N4CCC(Cc5ccccc5)CC4)cccc3n2CCNCc2ccccc2)c1`, the results for the inhibition in test [1], in test [2] and in test [3] were 5.27%, 4.45% and 6.16%, respectively.
The corresponding values for `Oc1ccc(CCNCCCCCNCCCc2ccc(Cl)cc2)cc1O` are 2.04%, -0.25% and 2.06%.
Turning to `O=C(Nc1ccccc1Oc1ccccc1)NC1CCN(c2ccnc3cc(Cl)ccc23)C1` (configuration not stated), the inhibition in test [1] stood at 3.65%; in test [2], 4.63%; in test [3] it was 3.25%.
The corresponding values for `CC(C)(C)OC(=O)N1CCN(c2ccccc2NC(=O)c2cccc(C(F)(F)F)c2Oc2ccc(F)cc2)CC1` are -1.41%, 0.7% and 0.52%.
`Cc1cccc(C(=O)NC(NC(=S)Nc2ccc([N+](=O)[O-])cc2)C(Cl)(Cl)Cl)c1` (configuration not stated): the values for the inhibition in test [1], in test [2] and in test [3] were 3.68%, 3.52% and -0.6%, respectively.
On to `CC(C)CCNC(=O)C1Cc2c([nH]c3ccc(Br)cc23)C2(CCN(Cc3ccccc3)CC2)N1` (configuration not stated), for which the inhibition was found to be 104% in test [1], 103% in test [2] and 94.2% in test [3].
The corresponding values for `Cc1cccc2nc(-c3ccc(-c4cccc(CN5CCN(c6ccncc6)CC5)c4)cc3)[nH]c12` are 25.2%, 25.8% and 8.81%.
The corresponding values for `CCNc1cc(C(=O)N[C@@H](Cc2ccccc2)[C@H](O)CNC(C)(C)CCCC(C)C)cc(N2CCCCS2(=O)=O)c1` are -0.28%, 0.88% and -0.83%.
For the compound `Cc1nc(C)c(-c2ccc(-c3ccc(F)cc3)cc2)c(O)c1Cl`, the inhibition came out at 1.77% in test [1], 2.48% in test [2] and 0.55% in test [3].
The corresponding values for `CCOc1ccc2[nH]c(C)cc(=NN=Cc3ccncc3)c2c1` are 0.75%, 0.8% and -2.05%.
With `O=S(=O)(c1ccc(Cl)cc1Cl)N1CCCCC(c2ccc(C(F)(F)F)cc2)=N1`, the values for the inhibition in test [1], in test [2] and in test [3] were 0.38%, 0.43% and 1.07%, respectively.
On to `COc1ccc(-c2cc(C(=O)Nc3ccc4[nH]c(-c5ccccc5)nc4c3)[nH]n2)cc1`, for which the results for the inhibition in test [1], in test [2] and in test [3] were 13.1%, 12% and 14.1%, respectively.
As for `Cc1cc(CNCCCCCCCNCc2cccc([N+](=O)[O-])c2)ccc1O`, the inhibition in test [1] was 2.48%; in test [2], 1.23%; in test [3] it was -1.43%.
Take `CC(C)(C)OC(=O)n1cc(C2CCN(CCCC34CCCc5cccc(c53)NC4=O)CC2)c2ccncc21` (configuration not stated): the inhibition in test [1] was -0.89%; in test [2], -0.01%; in test [3] it was 9.45%.
The corresponding values for `COc1ccc(N2CCN(CCCCNC(=O)c3ccc(NC(=O)c4cc(Cl)cc(Cl)c4)cc3)CC2)c(OC)c1` are 2.07%, 3.87% and 3.2%.
The like results for `O=C(NCCCCN1CCC(c2ccc3c(c2OCC(O)c2ccc(Cl)cc2)CCCC3)CC1)c1ccc(-c2ccc(C(F)(F)F)cc2)cc1` (configuration not stated) were, in that order, 0.65%, 1.49% and 0.85%.
Take `CC1(C)CCNc2cc(NC(=O)c3ccc(-c4ncccc4C(F)(F)F)cc3)ccc21`: the inhibition came out at 2.63% in test [1], 1.14% in test [2] and 0.73% in test [3].
The corresponding values for `Cc1ccc2[nH]c(-c3ccccc3)cc(=NN=Cc3cccnc3)c2c1` are 1.16%, 0.03% and -2.99%.
The like results for `N#Cc1cccc(C(O)CN(Cc2ccccc2)Cc2ccccc2)c1` (configuration not stated) were, in that order, 1.37%, 1.53% and 2.04%.
The like results for `CCN(CC)c1nc(-c2ccccc2)cc(-c2ccccc2)c1C#N` were, in that order, 1.31%, 1.62% and -0.21%.
Regarding `Cc1cc(-c2ccc3c(c2)CCN(CCC2CCC(NC(=O)/C=C/c4ccc(F)cc4)CC2)CC3)on1` (configuration not stated), the inhibition was found to be 4.44% in test [1], 2.66% in test [2] and 4.41% in test [3].
With `CCOC(=O)CCCc1cc(NC2CCN(C)CC2)nc(Nc2ccc(C)cc2)n1`, the inhibition was -2.45% in test [1], 0.71% in test [2] and -2.59% in test [3].
As to `CCCN(Cc1nnc(-c2ccco2)o1)C(=O)C1CCN(c2ncc(C(F)(F)F)cc2Cl)CC1`, the inhibition in test [1] is 11.4%; in test [2] it was 10.2%; in test [3] it was 10.8%.
For the compound `N#Cc1cccc(NC(=O)Nc2ccc(-c3ccc(-c4nc5cc(C(F)(F)F)ccc5[nH]4)cc3)cc2)c1`, the inhibition in test [1] is 3.68%; in test [2], 1.32%; in test [3] it was 4.14%.
The corresponding values for `Cc1cc(N[C@@H](Cc2ccccc2)C(=O)NCCCOC(C)C)nc(NCCc2ccc(F)cc2)n1` are 5.75%, 2.58% and 0.38%.
Turning to `Clc1ccc(-c2nc3cc(-c4ccc5nc(-c6ccc(Cl)cc6)[nH]c5c4)ccc3[nH]2)cc1`, the inhibition worked out at 11.2% in test [1], 12.2% in test [2] and 8.04% in test [3].
For `COc1ccccc1CCN(C)CCN1CCC(NC(=O)c2ccc(-c3ccc(C(F)(F)F)cc3)cc2)CC1`, the values for the inhibition in test [1], in test [2] and in test [3] were 1.81%, 1.97% and 1.05%, respectively.
The corresponding values for `O=C(CCCCCNC(=O)c1ccc(O)c(-c2ccc(Cl)c(Cl)c2)c1)NCc1cccc(C(F)(F)F)c1` are -1.4%, -1.74% and -4.05%.
For `O=S(=O)(c1cc(Cl)ccc1Cl)N1CCCCC(c2ccc(C(F)(F)F)cc2)=N1`, the figures for the inhibition in test [1], in test [2] and in test [3] were 0.47%, 2.66% and 5.01%, respectively.
As to `Cc1cnc(Nc2ccccc2)nc1NCCC(=O)Nc1ccccc1`, the inhibition in test [1] came to 6.97%; in test [2], 8.48%; in test [3], 3.62%.
In the case of `O=C(Nc1ccnc2ccccc12)NC1CCN(Cc2ccccc2)CC1`, the inhibition in test [1] amounted to 3.42%; in test [2] it was 3.28%; in test [3], 3.89%.
The corresponding values for `O=C1COC(c2ccccc2)(c2ccccc2)CN1CC1CCN(Cc2ccc(O)cc2Cl)C1` (configuration not stated) are 3.1%, 1.71% and 2.56%.
`COc1ccc(CNCCCCCCCNCc2ccc(Cl)c(Cl)c2)cc1Cl`: the inhibition turned out to be 5.86% in test [1], 4.67% in test [2] and 2.7% in test [3].
As to `OC(COCc1ccc(-c2ccccc2)cc1)CN1CCCCC1` (configuration not stated), the inhibition in test [1] was 2.72%; in test [2], 1.99%; in test [3], 3.58%.
The corresponding values for `Cc1ccc(-c2nnc(Nc3ccc(CC(N)=O)cc3)c3ccccc23)cc1S(=O)(=O)NCC1CCCO1` (configuration not stated) are 6.25%, 7.99% and 2.36%.
The like results for `Cc1cccnc1Nc1nc(-c2ccccn2)cs1` were, in that order, 93.5%, 73.2% and 90.1%.
Consider `CC(Cc1ccc(NC(=O)c2ccc(CNCCCCc3ccccc3)cc2)cc1)NCCc1cccc(Cl)c1` (configuration not stated), for which the inhibition in test [1] stood at 106%; in test [2] it was 102%; in test [3] it was 105%.
On to `O=C(NCc1cccc(F)c1)Nc1cccc(-c2ccc(-c3nc4cc(F)ccc4[nH]3)cc2)c1`, for which the inhibition in test [1] turned out to be 2.2%; in test [2], 3.53%; in test [3] it was 6.86%.
The like results for `CCOc1c(Br)cc(Cl)cc1CNCCCNc1nc2ccccc2[nH]1` were, in that order, 1.77%, 1.74% and 3%.
The like results for `COc1ccc2[nH]c(C)cc(=NN=Cc3ccc(Cl)cc3)c2c1` were, in that order, 6.05%, 6.41% and -0.5%.
Turning to `O=C1C2C(c3ccc(Cl)c(Cl)c3)N3CC(OCc4ccccc4)CC3(C(=O)O)C2C(=O)N1c1ccc(Br)cc1` (configuration not stated), the inhibition in test [1] was determined as 4.62%; in test [2] it was 4.75%; in test [3], 3.46%.
The corresponding values for `COc1ccc2ncc(F)c(CCN3CC(O)C(CNCc4ccc5ccccc5c4)C3)c2n1` (configuration not stated) are 15.5%, 16.6% and 6.63%.
With `CCCCNC[C@@H](O)[C@H](Cc1ccccc1)NC(=O)c1cc2c3c(c1)c(CC)cn3CCS(=O)(=O)N2C`, the inhibition is 2.53% in test [1], 4.07% in test [2] and 2.04% in test [3].
Regarding `CCC(CC)n1c(C)cc2c3c(N)nc(N)nc3ccc21`, the figures for the inhibition in test [1], in test [2] and in test [3] were 89.4%, 90% and 70.8%, respectively.
With `O=S(=O)(c1ccc2cc[nH]c2c1)N1CCC[C@@H]1CCN1CCC(c2c[nH]c3cnccc23)CC1`, the inhibition is 3.4% in test [1], 2.78% in test [2] and 2.1% in test [3].
The corresponding values for `COc1ccccc1CCC(C)(C)NC(=O)CC(CCc1ccccc1)Nc1ccc(C#N)c2ccccc12` (configuration not stated) are -0.97%, -0.79% and -3.34%.
The corresponding values for `CC(C)(CNC(=O)C1CCN(CCOc2ccc(F)c(F)c2)CC1)c1nc(-c2ccc(Cl)c(O)c2)c(-c2ccncc2)[nH]1` are 4.62%, 4.16% and 5.08%.
The like results for `Cc1nc(C)c(-c2ccc(S(=O)(=O)c3ccc(Cl)cc3)cc2)c(O)c1Cl` were, in that order, 9.02%, 5.86% and 7.16%.

These data come from ChEMBL document CHEMBL3433997, “St. Jude Leishmania screening dataset” (2016).
